# In PubChem BioAssay AID1159580 (chemical genetic matrix, 2015):
# Where “and” joins values, the source holds several entries; their conditions need not be identical. Identical values can stand only once. About 2,000 (36%) of roughly 5,500 compounds were called active. Another 18% or so got no clear call; they are omitted. This is one part of the list. Unmarked numbers belong to inactive results. Rule as the data show it: active = normalized growth mostly below about 0.91 (no sharp cut-off); inconclusive = no clear call, values can overlap the other calls; inactive = mostly above about 0.92.
# Assay: chemical genetic growth profiling, strain panel (AID 1159580);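 also: tested at 20 µM; growth read once vehicle control cultures reached saturation at 30 °C; 1 = growth at the plate median or of vehicle wells; lower values mean less growth of the strain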
# Settings: growth OD
# [1] = S. cerevisiae deletion strains, locus YAL040C, strain CLN3, active compounds read low
# [2] = S. cerevisiae deletion strains, locus YCL061C, strain MRC1 (second series), active compounds read low
# [3] = S. cerevisiae deletion strains, locus YER002W, strain NOP16, active compounds read low
# [4] = S. cerevisiae deletion strains, locus YGR078C, strain PAC10, active compounds read low
# [5] = S. cerevisiae deletion strains, locus YJR075W, strain HOC1, active compounds read low
# [6] = S. cerevisiae deletion strains, locus YMR263W, strain SAP30, active compounds read low
# [7] = S. cerevisiae deletion strains, locus YMR307W, strain GAS1, active compounds read low
# [8] = S. cerevisiae deletion strains, locus YNL128W, strain TEP1, active compounds read low
# [9] = S. cerevisiae deletion strains, locus YNL153C, strain GIM3, active compounds read low
# [10] = S. cerevisiae deletion strains, locus YNL175C, strain NOP13, active compounds read low
# [11] = S. cerevisiae deletion strains, locus YNL197C, strain WHI3, active compounds read low
# [12] = S. cerevisiae deletion strains, locus YNL224C, strain SQS1, active compounds read low
# [13] = S. cerevisiae deletion strains, locus YOR083W, strain WHI5 (second series), active compounds read low
# [14] = S. cerevisiae deletion strains, locus YAL013W, strain DEP1, active compounds read low
# [15] = S. cerevisiae deletion strains, locus YDR150W, strain NUM1, active compounds read low
# [16] = S. cerevisiae deletion strains, locus YDR363W, strain ESC2, active compounds read low
# [17] = S. cerevisiae deletion strains, locus YGR229C, strain SMI1, active compounds read low
# [18] = S. cerevisiae deletion strains, locus YNL322C, strain KRE1, active compounds read low
structure (smiles),measurement,setting,value
CC(C)CN(C)c1nc(N)c(C(=O)N=C(N)N)nc1Cl,normalized growth,[1],0.968
same,normalized growth,[2],0.963
same,normalized growth,[3],1.04
same,normalized growth,[4],0.99
same,normalized growth,[5],0.957
same,normalized growth,[6],0.986
same,normalized growth,[7],0.971
same,normalized growth,[8],0.986
same,normalized growth,[9],0.855
same,normalized growth,[10],1.01
same,normalized growth,[11],1
same,normalized growth,[12],1.03
same,normalized growth,[13],0.866 (active)
NC(=Nc1ccccc1)NC(=O)c1nc(Cl)c(N)nc1N,normalized growth,[14],0.975
same,normalized growth,[1],0.997
same,normalized growth,[2],1
same,normalized growth,[15],0.999
same,normalized growth,[16],0.973
same,normalized growth,[3],0.991
same,normalized growth,[17],1
same,normalized growth,[7],0.993
same,normalized growth,[9],0.986
same,normalized growth,[10],1.01
same,normalized growth,[11],1.01
same,normalized growth,[12],1
same,normalized growth,[18],0.992
same,normalized growth,[13],1
NC(N)=NC(=O)c1nc(Cl)c(N2CCCCCC2)nc1N,normalized growth,[14],1.01 and 0.962
same,normalized growth,[1],1.09
same,normalized growth,"S. cerevisiae deletion strains, locus YBR021W, strain FUR4, active compounds read low",1.02
same,normalized growth,"S. cerevisiae deletion strains, locus YBR229C, strain ROT2, active compounds read low",1.01
same,normalized growth,"S. cerevisiae deletion strains, locus YCL029C, strain bik1, active compounds read low",1.01
same,normalized growth,"S. cerevisiae deletion strains, locus YDL035C, strain GPR1, active compounds read low",1
same,normalized growth,"S. cerevisiae deletion strains, locus YDL074C, strain BRE1, active compounds read low",0.989
same,normalized growth,"S. cerevisiae deletion strains, locus YDL101C, strain DUN1, active compounds read low",1.02
same,normalized growth,"S. cerevisiae deletion strains, locus YDL134C, strain PPH21, active compounds read low",1.01
same,normalized growth,"S. cerevisiae deletion strains, locus YDL185W, strain tfp1, active compounds read low",1.02
same,normalized growth,"S. cerevisiae deletion strains, locus YDL192W, strain arf1, active compounds read low",1.01
same,normalized growth,"S. cerevisiae deletion strains, locus YDR101C, strain arx1, active compounds read low",1
same,normalized growth,[15],1.01
same,normalized growth,"S. cerevisiae deletion strains, locus YDR162C, strain NBP2, active compounds read low",1.03
same,normalized growth,"S. cerevisiae deletion strains, locus YDR318W, strain mcm21, active compounds read low",1.01
same,normalized growth,[16],0.986
same,normalized growth,"S. cerevisiae deletion strains, locus YDR388W, active compounds read low",1.01
same,normalized growth,"S. cerevisiae deletion strains, locus YDR502C, strain sam2, active compounds read low",1.01
same,normalized growth,"S. cerevisiae deletion strains, locus YEL061C, strain CIN8, active compounds read low",1.01
same,normalized growth,[3],1.02
same,normalized growth,"S. cerevisiae deletion strains, locus YER110C, active compounds read low",1
same,normalized growth,"S. cerevisiae deletion strains, locus YER155C, strain BEM2, active compounds read low",1.01
same,normalized growth,"S. cerevisiae deletion strains, locus YER167W, strain BCK2, active compounds read low",1
same,normalized growth,"S. cerevisiae deletion strains, locus YGL078C, strain dbp3, active compounds read low",1.02
same,normalized growth,"S. cerevisiae deletion strains, locus YGL086W, strain mad1, active compounds read low",0.998
same,normalized growth,"S. cerevisiae deletion strains, locus YGL248W, strain PDE1, active compounds read low",1.01
same,normalized growth,[4],0.991
same,normalized growth,"S. cerevisiae deletion strains, locus YGR135W, strain pre9, active compounds read low",0.995
same,normalized growth,[17],1.01 and 0.996
same,normalized growth,"S. cerevisiae deletion strains, locus YGR252W, strain gcn5, active compounds read low",0.853
same,normalized growth,"S. cerevisiae deletion strains, locus YHR030C, strain SLT2, active compounds read low",1.01 and 1.06
same,normalized growth,"S. cerevisiae deletion strains, locus YHR079C, strain IRE1 (second series), active compounds read low",1.02
same,normalized growth,"S. cerevisiae deletion strains, locus YHR079C, strain IRE1, active compounds read low",1.06
same,normalized growth,"S. cerevisiae deletion strains, locus YHR094C, strain hxt1, active compounds read low",1.01
same,normalized growth,"S. cerevisiae deletion strains, locus YHR129C, strain ARP1, active compounds read low",1
same,normalized growth,"S. cerevisiae deletion strains, locus YHR200W, strain rpn10, active compounds read low",1.02
same,normalized growth,"S. cerevisiae deletion strains, locus YIL066C, strain RNR3, active compounds read low",1.02
same,normalized growth,"S. cerevisiae deletion strains, locus YIL073C, strain SPO22, active compounds read low",1.08
same,normalized growth,"S. cerevisiae deletion strains, locus YIL125W, strain kgd1, active compounds read low",1.01
same,normalized growth,"S. cerevisiae deletion strains, locus YIR030C, strain dcg1, active compounds read low",1.02
same,normalized growth,"S. cerevisiae deletion strains, locus YJL095W, strain BCK1, active compounds read low",0.986 and 1.06
same,normalized growth,"S. cerevisiae deletion strains, locus YJL134W, strain LCB3, active compounds read low",1.01
same,normalized growth,"S. cerevisiae deletion strains, locus YJL168C, strain set2, active compounds read low",1.02
same,normalized growth,"S. cerevisiae deletion strains, locus YJL187C, strain SWE1 (second series), active compounds read low",1.02
same,normalized growth,"S. cerevisiae deletion strains, locus YJR043C, strain POL32, active compounds read low",0.982
same,normalized growth,"S. cerevisiae deletion strains, locus YJR066W, strain TOR1, active compounds read low",1.02
same,normalized growth,[5],0.988
same,normalized growth,"S. cerevisiae deletion strains, locus YKL009W, strain mrt4, active compounds read low",0.999
same,normalized growth,"S. cerevisiae deletion strains, locus YKL068W, active compounds read low",1.01
same,normalized growth,"S. cerevisiae deletion strains, locus YKL085W, strain MDH1 (second series), active compounds read low",1.01
same,normalized growth,"S. cerevisiae deletion strains, locus YKL085W, strain MDH1, active compounds read low",1.01
same,normalized growth,"S. cerevisiae deletion strains, locus YKL190W, strain CNB1, active compounds read low",1.01
same,normalized growth,"S. cerevisiae deletion strains, locus YKR001C, strain vps1, active compounds read low",1.02
same,normalized growth,"S. cerevisiae deletion strains, locus YLR039C, strain RIC1, active compounds read low",1.14
same,normalized growth,"S. cerevisiae deletion strains, locus YLR058C, strain SHM2, active compounds read low",1.02
same,normalized growth,"S. cerevisiae deletion strains, locus YLR102C, strain apc9, active compounds read low",1.01
same,normalized growth,"S. cerevisiae deletion strains, locus YLR113W, strain HOG1, active compounds read low",0.973
same,normalized growth,"S. cerevisiae deletion strains, locus YLR262C, strain YPT6, active compounds read low",1.16
same,normalized growth,"S. cerevisiae deletion strains, locus YLR268W, strain sec22, active compounds read low",1.02
same,normalized growth,"S. cerevisiae deletion strains, locus YLR330W, strain CHS5, active compounds read low",1.02
same,normalized growth,"S. cerevisiae deletion strains, locus YLR342W, strain FKS1 (second series), active compounds read low",0.887
same,normalized growth,"S. cerevisiae deletion strains, locus YLR371W, strain rom2, active compounds read low",1.03
same,normalized growth,"S. cerevisiae deletion strains, locus YLR418C, strain cdc73, active compounds read low",0.91
same,normalized growth,"S. cerevisiae deletion strains, locus YML016C, strain PPZ1, active compounds read low",1.01
same,normalized growth,"S. cerevisiae deletion strains, locus YML032C, strain rad52, active compounds read low",1.01
same,normalized growth,"S. cerevisiae deletion strains, locus YML124C, strain tub3, active compounds read low",1.01
same,normalized growth,"S. cerevisiae deletion strains, locus YMR078C, strain ctf18, active compounds read low",1.01
same,normalized growth,"S. cerevisiae deletion strains, locus YMR223W, strain ubp8, active compounds read low",0.999
same,normalized growth,[6],1.01 and 0.995
same,normalized growth,[7],0.88
same,normalized growth,"S. cerevisiae deletion strains, locus YNL067W, strain RPL9B, active compounds read low",1
same,normalized growth,[8],1.02
same,normalized growth,[9],1.01 and 0.97
same,normalized growth,[10],1.03
same,normalized growth,"S. cerevisiae deletion strains, locus YNL183C, strain NPR1, active compounds read low",1.02
same,normalized growth,[11],1.07
same,normalized growth,[12],1.01
same,normalized growth,"S. cerevisiae deletion strains, locus YNL233W, strain BNI4, active compounds read low",1
same,normalized growth,"S. cerevisiae deletion strains, locus YNL250W, strain rad50, active compounds read low",1.01
same,normalized growth,"S. cerevisiae deletion strains, locus YNL271C, strain bni1, active compounds read low",1.02
same,normalized growth,"S. cerevisiae deletion strains, locus YNL298W, strain CLA4, active compounds read low",1
same,normalized growth,"S. cerevisiae deletion strains, locus YNL307C, strain MCK1, active compounds read low",0.989
same,normalized growth,[18],1.01
same,normalized growth,"S. cerevisiae deletion strains, locus YNR052C, strain pop2, active compounds read low",1.02
same,normalized growth,"S. cerevisiae deletion strains, locus YOL006C, strain TOP1, active compounds read low",0.995
same,normalized growth,"S. cerevisiae deletion strains, locus YOL012C, strain htz1",2.1 [resistant] (active)
same,normalized growth,"S. cerevisiae deletion strains, locus YOL147C, strain pex11, active compounds read low",1
same,normalized growth,"S. cerevisiae deletion strains, locus YOR061W, strain CKA2, active compounds read low",1.01
same,normalized growth,"S. cerevisiae deletion strains, locus YOR069W, strain VPS5, active compounds read low",1.01
same,normalized growth,[13],0.979
same,normalized growth,"S. cerevisiae deletion strains, locus YOR136W, strain idh2, active compounds read low",1.02
same,normalized growth,"S. cerevisiae deletion strains, locus YOR144C, strain elg1, active compounds read low",1.01
same,normalized growth,"S. cerevisiae deletion strains, locus YOR184W, strain ser1, active compounds read low",1.02
same,normalized growth,"S. cerevisiae deletion strains, locus YOR231W, strain MKK1, active compounds read low",1.02
same,normalized growth,"S. cerevisiae deletion strains, locus YOR316C, strain cot1, active compounds read low",1.01
same,normalized growth,"S. cerevisiae deletion strains, locus YPL055C, strain LGE1, active compounds read low",1.01 and 0.902
same,normalized growth,"S. cerevisiae deletion strains, locus YPL241C, strain CIN2, active compounds read low",1.01
same,normalized growth,"S. cerevisiae deletion strains, locus YPL256C, strain CLN2, active compounds read low",1.09
same,normalized growth,"S. cerevisiae deletion strains, locus YPR119W, strain clb2, active compounds read low",1.01
same,normalized growth,"S. cerevisiae deletion strains, locus YPR141C, strain kar3, active compounds read low",1.02
same,normalized growth,"S. cerevisiae deletion strains, locus YPR163C, strain tif3, active compounds read low",1.02
same,normalized growth,"S. cerevisiae deletion strains, locus YPR167C, strain met16, active compounds read low",1.01
same,normalized growth,"S. cerevisiae deletion strains, strain wtn01, active compounds read low",1.01
same,normalized growth,"S. cerevisiae strains, strain wild type, active compounds read low",1.01
